# According to PubChem BioAssay:
# Values joined by “and” are separate entries in the source; they are usually repeats but may differ in a detail not shown here. Equal entries are not always repeated. Some compounds were tested as several samples or in several runs, with calls that do not always agree. Some of the results follow. Inconclusive results are not listed. Active and inactive are the calls of the source.
# Key:
# [1] = inhibitors of TNFa-induced NFkB p65 translocation, primary screen, imaging, HUVEC, MLSMR starter and 10KST1 sets (AID 438;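 active means inhibition above 20% together with a positive visual image hit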;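 further: compound added about 3h40 before a 20 min TNFalpha stimulation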;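 on inhibition: signal is the nuclear over cytoplasmic p65 intensity ratio per well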); details: HUVEC TNFa-induced p65 nuclear translocation; cell count: measured here: nuclei count (cytotoxicity indicator), at 2.08 µM unless noted; inhibition: at 2 µM, stronger effect = higher value unless noted
# [2] = inhibitors of mutant huntingtin aggregation, primary screen, imaging, exon1htt(103Q)mCFP cells, high-content imaging (AID 483;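 active means visual image review flags a hit and inhibition of aggregation exceeds 20%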;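 further: compound exposure lasted 3 days before fixation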;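 on nuclei count: percent of the per-plate median nuclei count of sample wells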); details: exon1htt(103Q)mCFP cell line, aggregate imaging, at 2 µM; inhibition of aggregation: stronger effect = higher value; nuclei count: measured here: cell count, toxicity
# [3] = inhibitors of E-selectin induction by TNFa, primary screen, imaging, HUVEC, immunofluorescence, MLSMR starter and 10KST1 sets (AID 487;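 active means visually confirmed hit in the image check and inhibition above 20%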;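 on inhibition: signal is fraction of cell area covered by stained E-selectin grains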;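 on nuclei count: 100% = median nuclei count of all wells on the same plate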); details: HUVEC TNFalpha-induced E-selectin immunofluorescence imaging, at 2 µM; inhibition: stronger effect = higher value; nuclei count: measured here: cell number, toxicity
# [4] = DUSP6 inhibitors restoring Erk phosphorylation by chemical complementation, primary imaging in DUSP6-transfected HeLa (AID 609;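 active means compounds giving at least 50% inhibition in the cell-based MKP-3 phosphatase rescue imaging test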;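 on inhibition: phospho-Erk level distribution per well compared with pooled transfected vehicle control wells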); details: HeLa MKP-3 transfected, phospho-Erk imaging KS statistic, at 10 µM
# [5] = biological target: Dual specificity protein phosphatase 6 (Homo sapiens) (UniProt Q16828); experiment: as above; details: HeLa MKP-3 transfected, phospho-Erk imaging KS statistic, at 10 µM, stronger effect = higher value
# Sequence of Dual specificity protein phosphatase 6 (Homo sapiens) (Q16828 whole entry, looked up): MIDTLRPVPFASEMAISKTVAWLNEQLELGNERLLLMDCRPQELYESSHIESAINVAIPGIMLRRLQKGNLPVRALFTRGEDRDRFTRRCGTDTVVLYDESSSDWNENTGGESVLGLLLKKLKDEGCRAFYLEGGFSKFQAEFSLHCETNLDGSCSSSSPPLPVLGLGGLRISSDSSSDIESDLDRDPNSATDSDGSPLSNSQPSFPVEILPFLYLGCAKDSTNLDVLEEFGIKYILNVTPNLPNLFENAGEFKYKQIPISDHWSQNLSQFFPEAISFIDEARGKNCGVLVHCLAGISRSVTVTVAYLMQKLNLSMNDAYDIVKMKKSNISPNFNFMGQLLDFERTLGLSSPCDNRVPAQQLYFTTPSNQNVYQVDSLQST
# [6] = biological target: Voltage-gated potassium channel subunit beta-2 (Rattus norvegicus) (UniProt P62483); experiment: KvBeta enzyme negative modulators, primary screen, biochemical, NADPH fluorescence (AID 622;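 active means fluorescence slope higher than the sample average by over 3 SD, cut at about -0.22 in these data, passing the limit was not always enough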;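 further: slope of raw intensity against log time taken from 70 to 1610 s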); details: recombinant KvBeta, 4-cyanobenzaldehyde reduction, at 10 µM, stronger effect = higher value
# Sequence of Voltage-gated potassium channel subunit beta-2 (Rattus norvegicus) (P62483 whole entry, looked up): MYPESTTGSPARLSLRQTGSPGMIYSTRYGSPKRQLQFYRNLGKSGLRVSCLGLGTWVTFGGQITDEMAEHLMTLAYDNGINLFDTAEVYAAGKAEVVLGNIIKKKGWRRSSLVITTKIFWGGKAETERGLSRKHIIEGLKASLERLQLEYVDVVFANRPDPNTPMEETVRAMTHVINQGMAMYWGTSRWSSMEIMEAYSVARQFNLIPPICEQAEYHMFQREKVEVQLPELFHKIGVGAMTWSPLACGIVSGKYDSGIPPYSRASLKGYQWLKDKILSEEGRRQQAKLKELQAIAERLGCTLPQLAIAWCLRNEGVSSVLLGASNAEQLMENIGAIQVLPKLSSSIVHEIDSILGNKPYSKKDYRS
# [7] = biological target: Voltage-gated potassium channel subunit beta-2 (Rattus norvegicus) (UniProt P62483); experiment: KvBeta positive modulators, primary screen, biochemical, NADPH fluorescence (AID 623;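 active means NADPH fluorescence slope more negative than the mean of all samples by about 3 SD, 99.7% confidence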;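 further: fluorescence intensity change per second fitted from 20 to 320 s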); details: Recombinant KvBeta, NADPH fluorescence decrease slope, 10 min; at 10 µM; stronger effect = lower value
# [8] = biological target: Alpha-2C adrenergic receptor (Homo sapiens) (UniProt P18825); experiment: modulators of alpha2C/GIRK thallium flux, primary screen, cell-based, HEK293 alpha2C/GIRK1/2 (AID 624;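 active means fluorescence slope after compound addition differing from the mean of all screened samples at 99.7% confidence, in either direction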;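 further: slope of fluorescence ratio to pre-addition baseline per second over 15 to 24 s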); details: thallium flux BTC fluorescence, at 10 µM, actives lie on both sides
# Sequence of Alpha-2C adrenergic receptor (Homo sapiens) (P18825 whole entry, looked up): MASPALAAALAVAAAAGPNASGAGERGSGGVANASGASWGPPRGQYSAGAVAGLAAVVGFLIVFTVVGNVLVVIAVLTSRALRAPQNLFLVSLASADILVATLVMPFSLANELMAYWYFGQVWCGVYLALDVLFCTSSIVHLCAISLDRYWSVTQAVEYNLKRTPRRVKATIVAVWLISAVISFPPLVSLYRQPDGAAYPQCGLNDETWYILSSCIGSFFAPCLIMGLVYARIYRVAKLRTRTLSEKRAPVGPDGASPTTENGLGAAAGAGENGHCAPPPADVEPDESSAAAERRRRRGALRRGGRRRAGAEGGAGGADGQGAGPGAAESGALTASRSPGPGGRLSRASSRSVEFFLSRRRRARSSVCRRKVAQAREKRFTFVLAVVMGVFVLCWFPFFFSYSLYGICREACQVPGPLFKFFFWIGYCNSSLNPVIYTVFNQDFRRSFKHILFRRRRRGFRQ
# [9] = inhibitors of larval lipid processing in zebrafish, primary screen, whole organism, PED6 fluorescence, gall bladder and intestine (AID 686;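 active means a full or partial loss of lipid-probe fluorescence in the fish gall bladder, intestine or both, judged by eye; inactive means no fluorescence loss, or compound toxic to the fish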;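 further: larvae 5 to 7 days old with five fish per well; signal comes from phospholipase A2 cleavage of quenched PED6 carried via bile; overnight exposure to compound and PED6 before scoring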); details: Zebrafish larvae PED6 lipid processing, fluorescence scoring
# [10] = inhibitors of Chlamydomonas gravitaxis, primary screen, whole organism, Chlamydomonas reinhardtii, WT vs cilia-less mutant, absorbance, 96-well (AID 463189); details: OD600 absorbance, 2 days, at 10 µM, stronger effect = higher value;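 further: 0% = wild type cc124 cells in DMSO and 100% = ciliumless bld1 mutant cells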
# [11] = inhibitors of Sendai virus-induced IRF3 signaling, primary screen, TLR/RLR signaling modifier project, cell-based, Sendai virus stimulus, luciferase, 10K MLSCN set (AID 602276;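 active means inhibition at or above 50% at 10 µM; inactive means inhibition below 50%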;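 further: firefly luciferase from ISG56 promoter only with Renilla not read in this screen; 0% = Sendai virus plus DMSO and 100% = medium plus DMSO without virus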); details: HEK293 RL24 IRF3 luciferase reporter, at 10 µM, stronger effect = higher value
# [12] = inhibitors of poly I:C-induced TLR3 signaling, primary screen, cell-based, poly I:C stimulus, luciferase, 10K MLSCN set (AID 602277;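 active means inhibition of the reporter signal at or above 50%; inactive means inhibition below 50%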); details: HEK293-TLR3 RL24 IRF3 luciferase reporter, at 10 µM, stronger effect = higher value
# [13] = biological target: Solute carrier family 12 member 5 (Homo sapiens) (UniProt Q9H2X9); experiment: KCC2 modulators in sodium-free buffer, confirmation, cell-based, HEK293 KCC2, thallium flux, secondary assay (AID 1713;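 active means thallium flux slope above the same plate's solvent-only control mean plus 3 SD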); details: FluoZin2 fluorescence, at 10 µM, stronger effect = higher value
# Sequence of Solute carrier family 12 member 5 (Homo sapiens) (Q9H2X9 whole entry, looked up): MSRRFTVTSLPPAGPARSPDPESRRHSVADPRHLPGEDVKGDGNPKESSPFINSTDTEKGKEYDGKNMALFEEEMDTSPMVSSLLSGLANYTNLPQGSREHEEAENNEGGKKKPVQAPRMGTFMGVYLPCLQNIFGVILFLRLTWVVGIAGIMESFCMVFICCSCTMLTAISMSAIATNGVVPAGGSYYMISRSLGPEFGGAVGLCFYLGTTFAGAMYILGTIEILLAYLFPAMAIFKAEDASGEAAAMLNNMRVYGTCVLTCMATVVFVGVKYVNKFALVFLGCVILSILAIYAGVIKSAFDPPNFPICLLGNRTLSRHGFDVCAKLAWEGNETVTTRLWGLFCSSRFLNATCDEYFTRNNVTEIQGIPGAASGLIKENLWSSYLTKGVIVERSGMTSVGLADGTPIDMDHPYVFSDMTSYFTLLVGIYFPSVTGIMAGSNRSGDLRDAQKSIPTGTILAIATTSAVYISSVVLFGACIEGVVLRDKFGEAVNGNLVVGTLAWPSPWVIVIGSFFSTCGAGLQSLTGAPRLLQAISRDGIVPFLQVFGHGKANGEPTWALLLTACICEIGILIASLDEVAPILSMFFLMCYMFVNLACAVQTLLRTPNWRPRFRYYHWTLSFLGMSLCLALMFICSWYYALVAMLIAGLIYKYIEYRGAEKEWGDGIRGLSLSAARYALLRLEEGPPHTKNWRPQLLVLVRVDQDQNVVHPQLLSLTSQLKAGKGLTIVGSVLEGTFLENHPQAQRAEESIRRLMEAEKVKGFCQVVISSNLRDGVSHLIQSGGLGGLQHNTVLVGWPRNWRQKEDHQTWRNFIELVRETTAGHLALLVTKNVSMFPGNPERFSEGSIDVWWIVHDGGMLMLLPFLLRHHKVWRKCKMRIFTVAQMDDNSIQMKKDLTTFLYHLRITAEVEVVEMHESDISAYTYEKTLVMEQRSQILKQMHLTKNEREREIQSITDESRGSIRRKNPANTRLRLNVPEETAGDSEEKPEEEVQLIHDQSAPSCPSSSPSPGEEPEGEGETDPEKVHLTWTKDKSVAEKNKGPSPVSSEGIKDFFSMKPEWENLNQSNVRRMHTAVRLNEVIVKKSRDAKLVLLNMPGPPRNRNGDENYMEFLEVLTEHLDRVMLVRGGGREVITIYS
# [14] = PubChem AID 1714; details: HEK293-KCC2 + bumetanide/ouabain, thallium flux FluoZin2; at 10 µM; stronger effect = higher value;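 further: raw slope of fluorescence over initial fluorescence between 10 and 20 s after thallium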
# [15] = biological target: Solute carrier family 12 member 5 (Homo sapiens) (UniProt Q9H2X9); experiment: KCC2 modulators without ouabain present, confirmation, cell-based, HEK293 KCC2, thallium flux, FluoZin2, secondary assay 2 (AID 1715;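 active means thallium flux slope more than 3 SD above or below the plate's solvent-only control mean, mostly below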;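 further: raw slope with 0.1% DMSO as baseline and bumetanide as block control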); details: HEK293-KCC2, thallium flux FluoZin2 fluorescence; at 10 µM; actives lie on both sides
# [16] = thallium flux modulation in parental HEK cells, confirmation, counter-screen for KCC2 modulator project, cell-based, counterscreen 1 (AID 1716;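 active means thallium flux rate significantly above the same plate's solvent-only control wells, beyond their mean plus 3 SD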); details: HEK293 parental cells, thallium flux FluoZin2, ouabain; at 10 µM; baseline-ratio fluorescence slope, 10–20 s after thallium
# [17] = biological target: Solute carrier family 12 member 5 (Homo sapiens) (UniProt Q9H2X9); experiment: KCC2 inhibitors and activators, ouabain retest, confirmation, HEK-KCC2 cells (AID 1717;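 active means thallium flux slope beyond 3 SD from same-plate DMSO control mean in most replicates, usually higher, sometimes lower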;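 further: slope of initial-normalized fluorescence between seconds 10 and 20 after thallium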); details: HEK293-KCC2, thallium flux FluoZin2 fluorescence, at 10 µM, bidirectional: low = inhibitor, high = activator
# [18] = native HEK Tl+ uptake effects, second counter-screen – HEK cells, counterscreen 2, counter-screen for KCC2 modulator project, confirmation (AID 1718;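 active means thallium flux slope above the same plate's solvent-control mean plus 3 SD in both duplicate wells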;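 further: run without ouabain in cells lacking the KCC2 cotransporter; slope of fluorescence scaled to its starting value between 10 and 20 s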); details: HEK293 parental, thallium flux FluoZin-2 fluorescence slope; at 10 µM
# [19] = measured here: cell density z-score
# [20] = measured here: nuclear c-Myc green intensity z-score
# [21] = measured here: nuclear pErk red intensity z-score, stronger effect = higher value
structure (smiles),measurement,setting,value
CCCC(=O)OCC[N+](C)(C)C,cell count,[1],626
same,inhibition,[1],-8.2% (inactive)
same,inhibition of aggregation,[2],-16.7% (inactive)
same,nuclei count,[2],111%
same,inhibition,[3],-31.1% (inactive)
same,nuclei count,[3],135%
same,z-score,[4]; [19],0.404
same,z-score,[4]; [20],-0.787
same,z-score,[4]; [21],0.37
same,inhibition,[5],13.3% (inactive)
same,fluorescence slope,[6],-0.481 (inactive)
same,NADPH fluorescence slope,[7],5e-06 (inactive)
same,slope,[8],0.00561 (inactive)
same,outcome,[9],inactive
same,inhibition,[10],18.3% (inactive)
same,inhibition,[11],21.4% (inactive)
same,inhibition,[12],35% (inactive)
O=C(CSC1c2ccccc2-c2ccccc21)N/N=C/c1ccccc1,normalised thallium flux (F/F0 slope),[13],0.00922 (inactive)
same,normalized thallium flux,[14],0.00567 (inactive)
same,normalized thallium flux,[15],0.0321 (inactive)
same,thallium flux rate (normalised fluorescence),[16],0.00741 (inactive)
same,"raw Tl+ flux slope (below DMSO = inhibition, above = activation)",[17],0.02 (inactive)
same,thallium flux slope,[18],0.0112 (active)
CN1CC[C@@]23CCCC[C@@H]2[C@@H]1Cc1ccc(O)cc13,cell count,[1],612
same,inhibition,[1],-2% (inactive)
same,inhibition of aggregation,[2],-9.3% (inactive)
same,nuclei count,[2],78.9%
same,inhibition,[3],-41.4% (inactive)
same,nuclei count,[3],127%
same,z-score,[4]; [19],-1.02
same,z-score,[4]; [20],0.228
same,z-score,[4]; [21],2.32
same,inhibition,[5],-3.03% (inactive)
same,fluorescence slope,[6],-0.439 (inactive)
same,NADPH fluorescence slope,[7],2.4e-05 (inactive)
same,slope,[8],0.00406 (inactive)
same,outcome,[9],inactive
same,inhibition,[10],-11.1% (inactive)
same,inhibition,[11],-1.46% (inactive)
same,inhibition,[12],37.2% (inactive)
Cc1c2ccncc2c(C)c2c1[nH]c1ccccc12,cell count,[1],493
same,inhibition,[1],-11.8% (inactive)
same,inhibition of aggregation,[2],-178% (inactive)
same,nuclei count,[2],27.6%
same,inhibition,[3],-23% (inactive)
same,nuclei count,[3],100%
same,z-score,[4]; [19],-0.124
same,z-score,[4]; [20],0.964
same,z-score,[4]; [21],-1.2
same,inhibition,[5],38.9% (inactive)
same,fluorescence slope,[6],-0.464 (inactive)
same,NADPH fluorescence slope,[7],-5.8e-09 (inactive)
same,slope,[8],0.0129 (active)
same,inhibition,[10],11% (inactive) and 108% (active)
same,inhibition,[11],12.8% (inactive)
same,inhibition,[12],91.8% (active)
O=C(CCCN1CCC2(CC1)C(=O)NCN2c1ccccc1)c1ccc(F)cc1,cell count,[1],564
same,inhibition,[1],2.1% (inactive)
same,inhibition of aggregation,[2],-20.4% (inactive)
same,nuclei count,[2],100%
same,inhibition,[3],3.3% (inactive)
same,nuclei count,[3],103%
same,z-score,[4]; [19],-2.08
same,z-score,[4]; [20],0.206
same,z-score,[4]; [21],3.52
same,inhibition,[5],3.59% (inactive)
same,fluorescence slope,[6],-0.51 (inactive)
same,NADPH fluorescence slope,[7],-3.9e-05 (inactive)
same,slope,[8],0.00481 (inactive)
same,outcome,[9],inactive
same,inhibition,[10],4.76% (inactive) and 18.8% (inactive)
same,inhibition,[11],29.9% (inactive)
same,inhibition,[12],29.3% (inactive)
O=c1c2ccccc2[se]n1-c1ccccc1,cell count,[1],504
same,inhibition,[1],-10.8% (inactive)
same,inhibition of aggregation,[2],7.2% (inactive)
same,nuclei count,[2],84.9%
same,inhibition,[3],-42.3% (inactive)
same,nuclei count,[3],117%
same,z-score,[4]; [19],1
same,z-score,[4]; [20],0.0235
same,z-score,[4]; [21],-0.954
same,inhibition,[5],7.39% (inactive)
same,fluorescence slope,[6],-0.437 (inactive)
same,NADPH fluorescence slope,[7],-0.000217 (active)
same,slope,[8],0.00458 (inactive)
same,outcome,[9],inactive
same,inhibition,[10],6.32% (inactive) and 27.8% (inactive)
same,inhibition,[11],0.283% (inactive)
same,inhibition,[12],12.7% (inactive)
CC(C)[C@@]1(NC(=O)[C@@H]2C=C3c4cccc5[nH]cc(c45)C[C@H]3N(C)C2)O[C@@]2(O)[C@@H]3CCCN3C(=O)[C@H](Cc3ccccc3)N2C1=O,cell count,[1],584
same,inhibition,[1],-0.4% (inactive)
same,inhibition of aggregation,[2],7.1% (inactive)
same,nuclei count,[2],99.7%
same,inhibition,[3],-22.9% (inactive)
same,nuclei count,[3],114%
same,z-score,[4]; [19],0.234
same,z-score,[4]; [20],0.806
same,z-score,[4]; [21],-0.53
same,inhibition,[5],10.2% (inactive)
same,fluorescence slope,[6],-0.477 (inactive)
same,NADPH fluorescence slope,[7],-1e-05 (inactive)
same,slope,[8],0.00405 (inactive)
same,inhibition,[10],1.14% (inactive) and 21.5% (inactive)
same,inhibition,[11],22% (inactive)
same,inhibition,[12],13.1% (inactive)
NCC(CC(=O)O)c1ccc(Cl)cc1 (configuration not stated),cell count,[1],601
same,inhibition,[1],-13.8% (inactive)
same,inhibition of aggregation,[2],-0.4% (inactive)
same,nuclei count,[2],95.6%
same,inhibition,[3],-102% (inactive)
same,nuclei count,[3],112%
same,z-score,[4]; [19],-0.759
same,z-score,[4]; [20],1.88
same,z-score,[4]; [21],0.491
same,inhibition,[5],9.37% (inactive)
same,fluorescence slope,[6],-0.448 (inactive)
same,NADPH fluorescence slope,[7],-4.9e-05 (inactive)
same,slope,[8],0.00441 (inactive)
same,outcome,[9],inactive
same,inhibition,[10],-1.51% (inactive) and 3.49% (inactive)
same,inhibition,[11],13.4% (inactive)
same,inhibition,[12],26.4% (inactive)
CC(NC(C)(C)C)C(=O)c1cccc(Cl)c1 (configuration not stated),cell count,[1],651
same,inhibition,[1],-1.3% (inactive)
same,inhibition of aggregation,[2],4% (inactive)
same,nuclei count,[2],102%
same,inhibition,[3],-75.7% (inactive)
same,nuclei count,[3],132%
same,z-score,[4]; [19],-0.59
same,z-score,[4]; [20],0.546
same,z-score,[4]; [21],-0.888
same,inhibition,[5],12.4% (inactive)
same,fluorescence slope,[6],-0.447 (inactive)
same,NADPH fluorescence slope,[7],-3.7e-05 (inactive)
same,slope,[8],0.00462 (inactive)
same,outcome,[9],inactive
same,inhibition,[10],-4.32% (inactive) and 13.4% (inactive)
same,inhibition,[11],11.7% (inactive)
same,inhibition,[12],29.6% (inactive)
COP(=O)(OC)C(O)C(Cl)(Cl)Cl (configuration not stated),cell count,[1],659
same,inhibition,[1],4.7% (inactive)
same,inhibition of aggregation,[2],-21.7% (inactive)
same,nuclei count,[2],104%
same,inhibition,[3],-58.1% (inactive)
same,nuclei count,[3],126%
same,z-score,[4]; [19],-0.465
same,z-score,[4]; [20],1.59
same,z-score,[4]; [21],0.972
same,inhibition,[5],23.4% (inactive)
same,fluorescence slope,[6],-0.462 (inactive)
same,NADPH fluorescence slope,[7],-6e-05 (inactive)
same,slope,[8],0.00473 (inactive)
same,outcome,[9],inactive
same,inhibition,[10],12.4% (inactive)
same,inhibition,[11],17.5% (inactive)
same,inhibition,[12],39.8% (inactive)
